The panel holds about 79,000 compounds, 15% with a hit somewhere; the sample as a whole holds those more often. A number with no mark means an inactive call. No stated cut-off is given here; in the data, active means growth inhibition above about 70%; inactive means the rest.
test: NCI Yeast Anticancer Drug Screen. Data for the mlh1 rad18 strain (AID 175); details: S. cerevisiae mlh1 rad18 strain growth inhibition; at 50.0 µM; active compounds read high
Procedure: Growth inhibition of yeast strains with defined genetic alterations is measured as a screen for potential anti-cancer activity. Selected strains with alterations in DNA damage repair or cell cycle control were exposed to compounds and growth inhibition was measured relative to vehicle treated controls. The strain used in this assay is mlh1 rad18

Row | Structure (SMILES) | growth inhibition
1 | CC(=O)N1c2ccccc2S(=O)(=O)c2ccccc21 | 0.25%
2 | CCOC(=O)/C(=C/c1ccc(C#N)cc1)N(CC)CC | -9.25%
3 | CN(C)/N=N/c1nc2c(c(=O)n(C)c(=O)n2C)n1CC(O)CO (stereo not given) | 27.1%
4 | N#CCCC(CC#N)N1CCN(C(CC#N)CCC#N)CC1 (stereo not given) | -19.4%
5 | COC(=O)CCc1ccc(C2CO2)cc1 (stereo not given) | 10.3%
6 | COc1ccc(C23CCC(=O)N2CCS3)cc1 (stereo not given) | 2.8%
7 | CC1=C(C(=O)NCCc2ccccc2)CC(C(=O)NCCc2ccccc2)=C(C)N1 | -32.1%
8 | COc1ccc(OC)c(Cc2ccc(NC(C)=O)cc2)c1 | -2.65%
9 | O=C(/C=C/c1ccc(Cl)cc1)c1ccccc1O | 11.1%
10 | CCOC(=O)Nc1nc2c(s1)c([N+](=O)[O-])cn2C | 20.6%
11 | CC(=O)/C=C\c1ccc(-c2ccccc2)cc1 | -22.7%
12 | O=C1NC(=O)N(C(F)(F)F)C(F)(F)N1C(F)(F)F | 23.1%
13 | Cc1c(C)c2cc3c(=O)c(CCl)coc3c(C)c2oc1=O | -5.95%
14 | CNC(=O)/C(=C\c1ccccc1)NC(C)=O | -25.1%
15 | COc1cc2c(cc1OC)C(=O)N(c1ccc(OCCN3CCCC3)cc1)C2=O | -10.4%
16 | CCO[Si](OCC)(OCC)c1ccccc1 | -15.8%
17 | COc1ccc2ccc3[nH]c4c(C)cnc(NCCCN(C)C)c4c3c2c1 | 29.1%
18 | O=C1OC(C(O)C(O)C(O)CO)C(O)C1O (stereo not given) | 4.65%
19 | OCC(O)CNc1ncnc2ccccc12 (stereo not given) | 10.2%
20 | Clc1ccccc1C=Nc1ccccc1 | 34%

Row | Structure (SMILES) | growth inhibition
21 | C=C(C)[C@@H]1CC=C(CO)CC1 | 8.4%
22 | COC(=O)c1ccc(N(C)CC/C(CNc2nc(N)[nH]c(=O)c2[N+](=O)[O-])=N\NC(N)=O)cc1 | -4.15%
23 | CN1CCc2cc3c(cc2C(=O)Cc2ccc4c(c2C1)OCO4)OCO3 | -27.3%
24 | CC1(C)C(=O)NC(=O)N1CO | 20%
25 | NC(N)=Nc1cccc2ccccc12 | -5.15%
26 | Cc1[nH]c(=O)nc(N/N=C/c2ccc(O)cc2)c1C(=O)Nc1ccc(Cl)cc1 | -25.9%
27 | CC(C)(C)c1c(C#N)nnc2cc(-c3ccccc3)nn12 | 9.15%
28 | COc1cccc2cc(C(=O)Nc3ccccc3)c(=N)oc12 | -43%
29 | Nc1nn(CC(O)CO)c(=O)s1 (stereo not given) | 8%
30 | Nc1nc2c(C(=O)c3cccs3)nnn2c2cccc(Cl)c12 | -2.25%
31 | CCOc1nc(-c2ccccc2)cc(-c2ccc(N3CCOCC3)cc2)c1C#N | 27.5%
32 | OCC1=C(CO)CC=CC1 | 28.6%
33 | Nc1ncc2c(n1)-c1ccccc1OC2NC1CC1 (stereo not given) | -4.65%
34 | O=C(Nc1ccc(Nc2ccc(NC(=O)c3ccccc3)c3c2C(=O)c2ccccc2C3=O)c2c1C(=O)c1ccccc1C2=O)c1ccccc1 | -9.1%
35 | CCCCCCCC(=O)OCC1OC(n2cc(F)c(=O)[nH]c2=O)C(NC(=O)OCc2ccccc2)C(O)C1O (stereo not given) | -17.6%
36 | CC(SC(C)c1ccccc1)c1ccccc1 (stereo not given) | 3.65%
37 | Cc1ccc2sc3nc4ccccc4nc3c2c1 | -1.25%
38 | C=C(C(=O)O)C1CC[C@@]2(C)CC(O)CC(=C)C2C1 (stereo not given in full) | 14.7%
39 | COc1ccc(OC)c(NC(=O)c2ccccc2Cl)c1 | -16.8%
40 | CCc1cc2c(oc3c4ccccc4ccc23)c(=O)[nH]1 | -7.55%

From PubChem BioAssay (NCI)
